Rows were chosen to be rich in hits. Some 2.9% of all compounds tested hit in one or more screens of this group.
SNCA expr inh – reduces expression of the alpha-synuclein gene. actives 0.17% (n = 140,000). Potency, µM (titrated, usually from 57.2 µM), actives largely listed as inhibitors. AID 1671194. HEK-293 SNCA-luciferase knock-in, luminescence, 24 h; also: nearly all actives have a fitted effect of over 45% in size
KDM5B inhibitor – blocks human KDM5B histone demethylase activity; Q9UGL1; KDM5B demethylase, FDH-coupled NADH fluorescence (FDH is formaldehyde dehydrogenase); Potency, µM (series often up to 57.7 µM), usual class: inhibitors; actives 2.6% (n = 220,000); also: nearly all actives have a fitted effect of over 70% in size
Target sequence (Q9UGL1 whole entry, looked up): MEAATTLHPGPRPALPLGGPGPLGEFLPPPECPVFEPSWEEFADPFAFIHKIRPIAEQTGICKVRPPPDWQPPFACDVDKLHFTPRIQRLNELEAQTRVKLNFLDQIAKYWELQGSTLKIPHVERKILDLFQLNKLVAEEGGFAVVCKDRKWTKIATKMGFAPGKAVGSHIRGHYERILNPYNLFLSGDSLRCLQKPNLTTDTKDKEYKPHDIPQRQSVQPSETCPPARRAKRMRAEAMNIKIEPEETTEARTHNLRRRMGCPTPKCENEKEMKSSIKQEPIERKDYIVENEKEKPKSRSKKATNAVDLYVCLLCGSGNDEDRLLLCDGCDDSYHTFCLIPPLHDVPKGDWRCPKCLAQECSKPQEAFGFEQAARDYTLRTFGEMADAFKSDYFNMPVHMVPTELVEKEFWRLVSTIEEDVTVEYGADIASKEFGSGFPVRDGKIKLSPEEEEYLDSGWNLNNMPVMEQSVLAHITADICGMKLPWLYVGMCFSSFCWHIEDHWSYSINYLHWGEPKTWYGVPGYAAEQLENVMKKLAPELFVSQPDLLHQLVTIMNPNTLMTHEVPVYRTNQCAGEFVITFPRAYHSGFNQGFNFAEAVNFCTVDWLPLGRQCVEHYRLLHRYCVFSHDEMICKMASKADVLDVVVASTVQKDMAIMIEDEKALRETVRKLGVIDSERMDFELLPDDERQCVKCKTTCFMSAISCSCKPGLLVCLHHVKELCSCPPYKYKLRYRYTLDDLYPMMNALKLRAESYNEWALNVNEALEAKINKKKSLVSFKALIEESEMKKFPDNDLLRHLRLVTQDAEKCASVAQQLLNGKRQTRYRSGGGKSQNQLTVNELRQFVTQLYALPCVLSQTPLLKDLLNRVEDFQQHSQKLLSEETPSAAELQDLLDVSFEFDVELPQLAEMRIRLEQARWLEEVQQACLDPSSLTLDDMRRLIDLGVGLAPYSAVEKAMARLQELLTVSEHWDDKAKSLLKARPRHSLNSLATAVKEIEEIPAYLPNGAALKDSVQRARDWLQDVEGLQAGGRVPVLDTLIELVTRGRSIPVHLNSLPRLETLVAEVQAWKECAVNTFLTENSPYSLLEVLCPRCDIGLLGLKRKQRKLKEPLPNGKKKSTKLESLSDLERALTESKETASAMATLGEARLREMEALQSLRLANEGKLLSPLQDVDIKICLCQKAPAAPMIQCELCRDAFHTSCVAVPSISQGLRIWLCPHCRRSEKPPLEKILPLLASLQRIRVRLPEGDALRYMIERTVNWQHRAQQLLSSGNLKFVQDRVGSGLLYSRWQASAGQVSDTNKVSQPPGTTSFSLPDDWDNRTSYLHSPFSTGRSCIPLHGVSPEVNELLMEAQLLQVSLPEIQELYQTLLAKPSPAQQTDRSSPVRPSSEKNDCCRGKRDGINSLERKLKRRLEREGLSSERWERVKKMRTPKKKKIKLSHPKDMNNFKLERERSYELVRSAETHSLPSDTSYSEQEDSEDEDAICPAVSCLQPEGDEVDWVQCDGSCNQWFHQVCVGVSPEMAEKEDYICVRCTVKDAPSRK
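Compound dilutions met 200 nM (final) KDM5BΔAP for 10 min at room temperature before substrate addition. The substrate mix held 12.5 µM H3K4me3 with cofactors 25 µM α-ketoglutarate and 50 µM Fe²⁺. NADH signal gain over 30 min defined activity.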
IP6K1 inhibitor – blocks human inositol hexakisphosphate kinase 1. IP6K1 kinase, ADP-Glo luminescence, 2 h; hits give low values. activity change, % (series mostly up to about 58 µM). actives 0.81% (n = 140,000). Q92551; in the data active = activity change below about -25%
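ADP-Glo luminescence measures ADP made by human IP6K1 during a 2 h RT reaction with ATP/IP6 (mix at 1.3 mM/130 uM); top library doses 57.5 and 19.1 uM final.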
HEK293 viab – reduces viability of HEK-293 SNCA reporter cells | actives 0.12% (n = 150,000) | Potency, µM (top dose mostly 57.1 µM), hits mostly cytotoxic | HEK-293-SNCA-luc viability, GF-AFC fluorescence, 24 h | AID 1671193; also: nearly all actives have a fitted effect of over 30% in size
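HEK-293-SNCA-luc cells (1500/well) plated 24 h, then exposed 24 h to a dilution series; GF-AFC added 30 min at 37C, fluorescence 405/540 nm; normalised to medium-only and DMSO wells, Hill fit.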
Hits are given with their value; . = inactive; ? = inconclusive; / = no result shown; [ ] = another dose, or the depositor's remark. Unless noted, calls follow the shape of the dose curve; as a rule, active = well fitted curve in the direction sought with a large enough effect; inconclusive = small, poorly fitted or top-dose-only effect, or another doubt; inactive = no such curve, though single readings can be large; an effect the other way counts as inactive or inconclusive.

SMILES	SNCA expr inh	KDM5B inhibitor	IP6K1 inhibitor	HEK293 viab
O=c1[nH]c(-c2ccc(F)cc2)nc2c1CCN(S(=O)(=O)c1cccs1)C2	.	31.6µM	.	.
Cc1ccc(S(=O)(=O)c2nnn3c2nc(NC2CCCC2)c2ccccc23)cc1	.	?	.	.
Cc1cccc(N2CCN(C(=O)c3noc(-c4ccc[nH]c4=O)n3)CC2)c1	.	28µM	.	.
C[S+](=O)([O-])c1ccc(-c2nc(C(=O)NCc3ccc(F)cc3)n3ccncc23)cc1	.	.	.	.
O=C(NC1CC1)c1cccn2cncc12	.	?	.	.
Cc1nc(Nc2n[nH]c3c2CN(C(=O)NC(CN(C)C)c2ccccc2)C3(C)C)c2sccc2n1 (centres undefined)	/	/	.	7.5µM
O=C(Cn1nc(-c2cccs2)c2ccccc2c1=O)NCc1cccc(Cl)c1	/	.	/	/
COC(=O)/C=C\C(=O)OC	.	/	.	.
c1ccc(-c2nc3ccccc3s2)cc1	/	.	/	/
CC1(C)CC(NC2C3CC4CC(C3)CC2C4)CC(C)(C)N1 (centres undefined)	/	.	/	/
Cc1nc2scc(CC(=O)NCCC(C)C)n2c(=O)c1-c1cc(C)n(-c2ccc(F)cc2)n1	.	28.2µM	.	.
COc1ccc(-c2ccc3nnc(CNC(=O)c4cc(Cl)ccc4F)n3n2)cc1	.	28.2µM	.	.
Cc1ncc(CO)c(CN2CCC3(CC2)Cc2ccccc2CNC3=O)c1O	.	71µM	.	.
CCOC(=O)C1CCN(C(=O)C2CCN(C3=NS(=O)(=O)C(c4ccc(C)c(C)c4)=C3C)CC2)CC1	.	.	.	.
O=C(NCCc1ccccn1)c1ccc(-c2nnc3ccc(NC(=O)C4CCC4)cn23)cc1	.	?	.	.
Cc1nn(C(=O)CCCC(=O)N2CCC(CCOc3ccc(F)cc3)C2)c2ccccc12 (centres undefined)	.	.	.	.
Cc1nnnn1Cc1ccc(C(=O)N2CCc3nc(-c4cn[nH]c4)[nH]c3C2)cc1	.	.	.	.
CCc1ccc(N2CC(c3noc(-c4nccc5ccccc45)n3)CC2=O)cc1 (centres undefined)	.	32µM	.	.
O=C(NCc1ccnc2[nH]ccc12)c1ccccc1	.	.	.	.
Cc1occc1-c1nnc(SCC(=O)NC(C)C)o1	/	.	/	/
COCCN1C(=O)c2ccccc2C(C(=O)NCc2ccc(Cl)cc2)C12CCCC2 (centres undefined)	.	25.1µM	.	.
Cc1cccc(CSc2cn(CC(=O)N3CCCCCC3)c3ccccc23)c1	.	?	.	.
COCCCn1c(C)cc(C(=O)N2CCCC(c3[nH]ccc3C(N)=O)C2)c1C (centres undefined)	?	18µM	.	.[12.5 µM]
O=C1[C@H]2CN(Cc3ccc(F)cc3)C[C@H]2C(=O)N1CCN1CCc2ccccc2C1	.	?	.	.
Cc1cc2nc(CCNC(=O)[C@H]3CCC[C@@H](O)C3)[nH]c2cc1C	.	.	.	.
SMILES	SNCA expr inh	KDM5B inhibitor	IP6K1 inhibitor	HEK293 viab
Cc1cccc(-c2nc3cnccn3c2NCCC(=O)N(C)C)c1	.	32µM	.	.
COc1cccc(Nc2ncc(-c3c(C)noc3C)c3c2OCC3)c1	.	35µM	.	.
CC(C)Cc1nc2nccc(-c3ccco3)n2n1	.	25µM	.	.
CC(=O)Nc1ccc(NC(=O)c2nc(S(=O)(=O)Cc3ccc(F)cc3)ncc2Cl)cc1	?	?	.	7.9µM
COc1ccc([C@@H](NC2CCN(C(=O)C(C)C)CC2)C2CC(O)C2)cn1 (some centres undefined)	?	.	.	.
Cc1ccc(-c2ccc3nnc(CNC(=O)c4cc(Cl)ccc4F)n3n2)cc1	.	28.2µM	.	.
Cc1ccc2c(C(=O)O)cc(NC(=O)C3CCC3)cc2n1	.	22µM	.	.
COc1ccc2sc(N(Cc3cccnc3)C(=O)c3ccco3)nc2c1	.	.	.	.
COc1ccc(NC(=O)N2CCC(N3CC4CC(C3)[C@H]3CCCC(=O)N3C4)CC2)cc1OC (some centres undefined)	.	25.1µM	.	.
CC1(C(=O)NCc2ccco2)CN(Cc2ccccc2)Cc2ccc(N3CCOCC3)nc21 (centres undefined)	?	15.8µM	.	.
C[C@@]12C(=O)OC(=O)[C@@]1(C)C1CCC2O1	15.2µM	/	/	?
O=C(O)c1ccc2c(c1)n(Cc1ccc(F)cc1)c(=O)c1ccnn12	.	20µM	.	.
O=c1cc(N2CCOCC2)oc2c(N3CCN(c4ccccn4)CC3)nccc12	.	.	.	.
CC1(C(=O)NCCc2ccccn2)CCc2cnc(NCc3ccccc3)nc21 (centres undefined)	?	32µM	.	.
O=C(Nc1nn(-c2cccc(F)c2)c2cccc(N3CCOC3=O)c12)C1CCC1	.	28µM	.	.
COc1ccc(NC(=O)c2ccc3c(c2)NC(C)(COc2ccccc2)CO3)cn1 (centres undefined)	?	31.6µM	.	.
